Source: the antibiotic and cytotoxicity screens of Wong et al. (2023)
The whole screen tested about 39,000 compounds, of which about 1,500 (3.8%) were called active. The list comes from a sample in which actives are over-represented; it also holds similar structures and randomly drawn compounds.

System: HSkMC (human skeletal muscle cells)
Assay: cytotoxicity call (relative viability < 0.9)
Conditions: 10 µM

Row | SMILES | cytotoxicity call
1 | CCCCCCCCCCCCC[N+](C)(C)Cc1ccccc1 | inactive
2 | C[C@@H]1CN([C@H](C)CO)C(=O)Cc2cc(NC(=O)C3CCCCC3)ccc2O[C@H]1CN(C)Cc1ccc(Cl)c(Cl)c1 | inactive
3 | C[C@H]1CN([C@@H](C)CO)C(=O)c2cc(NC(=O)Nc3ccccc3)ccc2O[C@@H]1CN(C)Cc1ccc(Oc2ccccc2)cc1 | inactive
4 | O=C(O)CCCN1C(=O)c2cccc3cccc(c23)C1=O | inactive
5 | C[C@@H]1CN([C@H](C)CO)C(=O)c2cccc(NC(=O)Nc3ccc(F)cc3)c2O[C@H]1CN(C)Cc1ccc(Cl)c(Cl)c1 | active
6 | C[C@@H]1CN([C@H](C)CO)C(=O)Cc2cc(NS(C)(=O)=O)ccc2O[C@H]1CN(C)S(=O)(=O)c1cccs1 | inactive
7 | CCc1ccc(NC(=S)Nc2ccccc2C(C)C)cc1 | inactive
8 | CCOC(=O)Cn1cccc2oc(=O)nc1-2 | inactive
9 | C[C@@H]1CN([C@@H](C)CO)C(=O)Cc2cc(NS(=O)(=O)c3ccc(F)cc3)ccc2O[C@@H]1CN(C)Cc1ccc(-c2ccccc2)cc1 | active
10 | C[C@@H]1CN([C@@H](C)CO)C(=O)c2cc(NC(=O)Cc3cn(C)c4ccccc34)ccc2O[C@@H]1CN(C)C(=O)Nc1cccc2ccccc12 | active
11 | Cc1noc(C)c1S(=O)(=O)Nc1ccc2c(c1)C(=O)N([C@@H](C)CO)C[C@H](C)[C@@H](CN(C)S(=O)(=O)c1cn(C)cn1)O2 | inactive
12 | CC(C)NC(=O)Nc1ccc2c(c1)C(=O)N([C@H](C)CO)C[C@@H](C)[C@@H](CN(C)C(=O)NC1CCCCC1)O2 | inactive
13 | O=C(C[C@@H]1C=C[C@@H](NC(=O)Cc2ccccn2)[C@@H](CO)O1)NCCCN1CCOCC1 | inactive
14 | CC(C)(C)[S@](=O)N1Cc2cc(C(=O)N[C@@H]3CCN(Cc4ccccc4)C3)nc(-c3cccc(-c4cccnc4)c3)c2[C@@H]1CCO | inactive
15 | Cc1noc(C)c1S(=O)(=O)N(C)C[C@H]1Oc2ccc(NC(=O)Cn3cnnn3)cc2C(=O)N([C@H](C)CO)C[C@H]1C | active
16 | C[C@@H]1CCCCO[C@H](CN(C)Cc2ccc(C(F)(F)F)cc2)[C@@H](C)CN([C@@H](C)CO)C(=O)c2cc(NC(=O)C3CCCCC3)ccc2O1 | inactive
17 | C[C@H](CO)N1C[C@H](C)[C@@H](CN(C)Cc2ccc3c(c2)OCO3)Oc2ccc(NC(=O)Cn3cnnn3)cc2CC1=O | inactive
18 | C[C@@H]1CN([C@@H](C)CO[Si](C)(C)C(C)(C)C)C(=O)c2cc(NC(=O)Nc3ccccc3)ccc2O[C@@H](C)CCCCO[C@H]1CN(C)S(=O)(=O)c1ccc(F)cc1 | inactive
19 | COc1cccc(S(=O)(=O)N2C[C@H](O)COC[C@@H]3O[C@@H](CC(=O)NCCCN4CCOCC4)CC[C@H]32)c1 | inactive
20 | COc1ccc(NC(=O)Nc2cccc3c2O[C@@H](CN(C)Cc2ccc(C(F)(F)F)cc2)[C@H](C)CN([C@H](C)CO)C3=O)cc1 | inactive
21 | C[C@@H]1CN([C@H](C)CO)C(=O)Cc2cc(NC(=O)NC3CCCCC3)ccc2O[C@@H]1CN(C)Cc1ccc(Cl)c(Cl)c1 | active

Row | SMILES | cytotoxicity call
22 | C[C@@H]1CCCCO[C@H](CN(C)Cc2ccc(Cl)c(Cl)c2)[C@@H](C)CN([C@@H](C)CO)C(=O)c2cc(NS(=O)(=O)c3ccccc3)ccc2O1 | active
23 | CO[C@H](CN(C)C(=O)c1ccc2c(c1)OCO2)[C@@H](C)CN([C@H](C)CO)S(=O)(=O)c1ccc(C)cc1 | inactive
24 | CC(C)CC#Cc1cnc2c(c1)C(=O)N([C@@H](C)CO)C[C@@H](C)[C@@H](CN(C)S(=O)(=O)c1cn(C)cn1)O2 | inactive
25 | C[C@@H]1CCCCO[C@@H](CN(C)Cc2ccc(Cl)c(Cl)c2)[C@@H](C)CN([C@@H](C)CO)C(=O)c2cc(NC(=O)NC3CCCCC3)ccc2O1 | inactive
26 | CCC(=O)OCN1C(=O)C=CC1=O | inactive
27 | Cn1cnc(S(=O)(=O)N2C[C@H](O)COC[C@@H]3O[C@H](CC(=O)NCc4ccc(F)cc4)CC[C@H]32)c1 | inactive
28 | C[C@@H]1CN([C@H](C)CO)C(=O)c2cc(NC(=O)Cc3ccccc3)ccc2O[C@H]1CN(C)Cc1ccc(Oc2ccccc2)cc1 | inactive
29 | CC(C)NC(=O)N(C)C[C@@H]1Oc2ccc(NS(=O)(=O)c3cn(C)cn3)cc2CC(=O)N([C@H](C)CO)C[C@H]1C | inactive
30 | COc1ccc(CN(C)C[C@@H]2Oc3c(NC(=O)c4ccc(-c5nccs5)cc4)cccc3C(=O)N([C@H](C)CO)C[C@H]2C)cc1 | active
31 | Cc1noc(C)c1NC(=O)N(C)C[C@@H]1OCCCC[C@H](C)Oc2ccc(NS(=O)(=O)c3ccc(Cl)cc3)cc2C(=O)N([C@H](C)CO)C[C@@H]1C | inactive
32 | C[C@@H]1CN([C@@H](C)CO)C(=O)c2cc(NC(=O)Nc3ccccc3)ccc2O[C@@H]1CN(C)Cc1ccc(Oc2ccccc2)cc1 | active
33 | O=C(C[C@H]1CC[C@H]2[C@@H](COC[C@@H](O)CN2Cc2ccccc2F)O1)N[C@@H]1CCN(Cc2ccccc2)C1 | inactive
34 | COc1ccc(S(=O)(=O)Nc2ccc3c(c2)C(=O)N([C@@H](C)CO)C[C@H](C)[C@H](CN(C)C(=O)c2ccccc2)OCCCC[C@@H](C)O3)cc1 | inactive
35 | O=C(N[C@H]1CC[C@@H](CC(=O)N2CCOCC2)O[C@@H]1CO)c1ccc2c(c1)OCO2 | inactive
36 | C[C@@H]1CN([C@@H](C)CO)C(=O)c2cc(NC(=O)Cc3ccccc3)ccc2O[C@@H](C)CCCCO[C@H]1CN(C)Cc1ccc(C(F)(F)F)cc1 | inactive
37 | Cc1ccc(-c2ccc3c(c2)O[C@H](CN(C)C(=O)CN(C)C)[C@H](C)CN([C@@H](C)CO)S3(=O)=O)cc1 | inactive
38 | C[C@H]1CCCCO[C@H](CN(C)C(=O)Nc2ccccc2)[C@@H](C)CN([C@@H](C)CO)C(=O)c2cc(NC(=O)CCC(F)(F)F)ccc2O1 | inactive
39 | C[C@H]1CN([C@@H](C)CO)C(=O)Cc2cc(NC(=O)Nc3ccc(C(F)(F)F)cc3)ccc2O[C@H]1CN(C)S(=O)(=O)c1ccc(Cl)cc1 | active
40 | C[C@@H]1CN([C@H](C)CO)C(=O)Cc2cc(NC(=O)CCCCCC(=O)Nc3ccccc3N)ccc2O[C@H]1CN(C)Cc1ccc(-c2ccccc2)cc1 | inactive
41 | COc1cccc(S(=O)(=O)Nc2ccc3c(c2)[C@H]2C[C@H](CC(=O)NCCc4ccccc4)O[C@@H](CO)[C@H]2O3)c1 | inactive
42 | COc1ccc(S(=O)(=O)Nc2ccc3c(c2)C(=O)N([C@H](C)CO)C[C@H](C)[C@H](CN(C)Cc2ccc(C(=O)Nc4ccccc4N)cc2)OCCCC[C@@H](C)O3)cc1 | inactive

Row | SMILES | cytotoxicity call
43 | C[C@@H]1CCCCO[C@H](CN(C)Cc2ccc(Cl)c(Cl)c2)[C@@H](C)CN([C@@H](C)CO)C(=O)c2cc(NC(=O)c3ccccc3)ccc2O1 | inactive
44 | C[C@H](CO)N1C[C@H](C)[C@H](CN(C)C(=O)NC2CCCCC2)OCCCC[C@H](C)Oc2ccc(NC(=O)Nc3ccc(C(F)(F)F)cc3)cc2C1=O | inactive
45 | CO[C@@H]1CN(C)C(=O)c2cc(NC(=O)CC(F)(F)F)ccc2OC[C@H](C)N(S(=O)(=O)c2cn(C)cn2)C[C@H]1C | inactive
46 | C[C@@H]1CCCCO[C@@H](CN(C)C(=O)CCC(F)(F)F)[C@H](C)CN([C@@H](C)CO)C(=O)c2cc(NS(=O)(=O)c3cccs3)ccc2O1 | inactive
47 | C[C@@H]1CN([C@H](C)CO)C(=O)c2cccc(NC(=O)c3nc4ccccc4s3)c2O[C@@H]1CN(C)C(=O)Nc1cccc2ccccc12 | inactive
48 | CC1C=CC=CC=CC=CC=CC=CC=CC(OC2OC(C)C(O)C(N)C2O)CC(O)C(C(=O)O)C(O)CC(=O)CC(O)CC(O)CC(O)CC(=O)CCCC(=O)CC(=O)OC1C(C)CC(C)C(O)CC(=O)c1ccc(N)cc1 (stereo not given) | active
49 | C[C@@H]1CCCCO[C@H](CN(C)Cc2ccc(Cl)c(Cl)c2)[C@@H](C)CN([C@@H](C)CO)C(=O)c2cc(NC(=O)C3CCCCC3)ccc2O1 | active
50 | CC(C)OC(=O)c1nnc(N)[nH]1 | inactive
51 | C[C@H]1CN([C@@H](C)CO)C(=O)Cc2cc(NC(=O)NC3CCCCC3)ccc2O[C@@H]1CN(C)C(=O)Nc1ccc(C(F)(F)F)cc1 | inactive
52 | C[C@H]1Cc2c(N)nn(C)c2NC1=O | inactive
53 | C[C@H]1CCCCO[C@@H](CN(C)CC2CCCCC2)[C@@H](C)CN([C@@H](C)CO)C(=O)c2cc(NC(=O)Nc3ccc(F)cc3)ccc2O1 | inactive
54 | CC(C)(C)CC(C)(C)c1cc(Cc2cc(C(C)(C)CC(C)(C)C)cc(-n3nc4ccccc4n3)c2O)c(O)c(-n2nc3ccccc3n2)c1 [listing 1 of 2 here] | inactive
55 | C=CC[C@@H](CC(=O)N[C@@H](CO)Cc1ccccc1)C(=O)NC[C@H](OC(=O)[C@@H](CC=C)Cc1ccc(F)cc1)c1ccccc1 | inactive
56 | Cc1ccc(S(=O)(=O)Nc2ccc3c(c2)C(=O)N([C@H](C)CO)C[C@H](C)[C@H](CN(C)S(C)(=O)=O)OCCCC[C@@H](C)O3)cc1 | inactive
57 | CC(C)(C)CC(C)(C)c1cc(Cc2cc(C(C)(C)CC(C)(C)C)cc(-n3nc4ccccc4n3)c2O)c(O)c(-n2nc3ccccc3n2)c1 [listing 2 of 2 here] | inactive
58 | CS(=O)(=O)N1C[C@H]2COC[C@@]2(C(=O)NCc2ccccn2)C1 | inactive
59 | C[C@@H]1CN([C@H](C)CO)C(=O)Cc2cc(NC(=O)NC3CCCCC3)ccc2O[C@H]1CN(C)Cc1ccc(Cl)c(Cl)c1 | active
60 | COCC(=O)N(C)C[C@H]1Oc2cc(C#Cc3cccnc3)ccc2S(=O)(=O)N([C@H](C)CO)C[C@H]1C | inactive
61 | Cc1ccc(S(=O)(=O)Nc2ccc3c(c2)C(=O)N([C@H](C)CO)C[C@@H](C)[C@@H](CN(C)Cc2ccc(C(F)(F)F)cc2)OCCCC[C@@H](C)O3)cc1 | inactive
62 | COc1ccccc1CN(C)C[C@H]1OCc2ccccc2-c2c(n(C)c3ccccc23)C(=O)N([C@@H](C)CO)C[C@@H]1C | inactive
63 | CC(C)NC(=O)Nc1ccc2c(c1)CC(=O)N([C@@H](C)CO)C[C@@H](C)[C@H](CN(C)S(=O)(=O)c1ccc(Cl)cc1)O2 | inactive
